Compound activity as filed in PubChem.
An excerpt weighted towards active compounds, which were near 11% of everything screened.
OTUD3 inh = inhibitors of human OTUD3 deubiquitinase. Q5T2D3. purified OTUD3, Ub-rhodamine fluorescence, 2 h. inhibition, % at 25 µM. 47,000 compounds, 0.7% hits. AID 1645858
USP30 block = inhibitors of human USP30 deubiquitinase. inhibition, % at 25 µM. 47,000 compounds, 5.3% hits. purified USP30, Ub-rhodamine cleavage fluorescence
USP28 inh = inhibitors of human USP28 deubiquitinase | 47,000 compounds, 3% hits | purified USP28, Ub-rhodamine cleavage fluorescence, 30 min | inhibition, % at 25 µM
USP17 inh = human USP17-like deubiquitinase inhibition; A8MUK1; purified USP17, Ub-rhodamine cleavage fluorescence, 3 h; inhibition, % at 50 µM; 47,000 compounds, 6.5% hits; AID 1645855
Target sequence (A8MUK1 whole entry, looked up): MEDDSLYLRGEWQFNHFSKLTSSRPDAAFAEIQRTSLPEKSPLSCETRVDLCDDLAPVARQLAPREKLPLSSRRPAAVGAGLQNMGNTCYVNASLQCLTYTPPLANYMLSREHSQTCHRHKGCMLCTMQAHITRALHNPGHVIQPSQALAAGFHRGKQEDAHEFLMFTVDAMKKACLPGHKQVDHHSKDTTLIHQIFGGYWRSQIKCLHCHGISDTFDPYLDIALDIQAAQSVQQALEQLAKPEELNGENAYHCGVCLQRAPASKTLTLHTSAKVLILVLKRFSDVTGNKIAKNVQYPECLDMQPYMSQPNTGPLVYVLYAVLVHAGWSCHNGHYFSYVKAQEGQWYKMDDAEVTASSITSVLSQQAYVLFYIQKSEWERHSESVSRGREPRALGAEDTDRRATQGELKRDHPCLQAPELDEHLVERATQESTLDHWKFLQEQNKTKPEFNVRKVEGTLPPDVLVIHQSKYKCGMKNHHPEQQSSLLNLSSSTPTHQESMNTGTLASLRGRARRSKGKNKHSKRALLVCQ
Each line names hits and unclear results; the compound was inactive in the other large screens. Cut-off read from the data, not from the text of the source: active = inhibition above about 30%; inactive = the rest.

CC1Cc2nc3ccccc3n2CCN1C(=O)c1ccc(C(=O)O)cc1 (stereo not drawn)	none (no result: USP17 inh)
CC(C)c1ccc(C(C(=O)NC2CCCCC2)N(C(=O)c2cnccn2)c2ccc3c(c2)OCO3)cc1 (stereo not drawn)	none
O=C(NCc1ccc(F)cc1)C(c1ccccc1)c1ccccc1	USP30 block 30.8
Cc1nc(NC(=O)c2ccc(F)cc2)nc2cc3c(cc12)OCO3	USP17 inh 36
O=C(NCc1ccc(Cl)cc1)c1ccc(N2CCCS2(=O)=O)cc1	USP28 inh 45, USP17 inh 64
CCN(CCCNC(=O)CCc1nnc2n(Cc3ccccc3)c(=O)c3ccccc3n12)c1cccc(C)c1	USP30 block 42 (no result: USP17 inh)
O=C(COC(=O)c1cccc([N+](=O)[O-])c1)Nc1cccc(Oc2ccccc2)c1	USP30 block 32
Cc1cc(C)cc(-c2nc(SCC(=O)N3CCCC3)c3c(=O)n(C)c(=O)n(C)c3n2)c1	USP30 block 36 (no result: USP17 inh)
O=C(COc1ccc2c(c1)OCO2)Nc1ccc2c(c1)CCC2	none
CC(C)Cn1c(=O)c2ccccc2n2c(CCC(=O)NCC3CCCO3)nnc12 (stereo not drawn)	USP30 block 35
Cc1sc2ccn(C)c(=O)c2c1C(=O)NC1CCCC1	USP17 inh 62
COc1cccc(/C=C/C(=O)Nc2ccc(C)c(Cl)c2)c1	USP30 block 40, USP28 inh 65
COc1ccc(NS(=O)(=O)c2cccc(NC(=O)CC(=O)c3ccc([N+](=O)[O-])cc3)c2)cc1	USP17 inh 76 (no result: USP30 block, USP28 inh)
N#Cc1c(C(F)(F)F)cc(-c2ccccc2)nc1N1CCOCC1	USP17 inh 30.2
CC(C)Oc1ccc(C(=O)OCC(=O)Nc2ccc(Oc3ccccc3)cc2)cc1	none
COc1cc(-c2ccno2)ccc1S(=O)(=O)Nc1ccccc1Cl	USP28 inh 59.5
Cc1ccc(C)c(N2CCN(C(=O)c3nc4cccnc4n(C)c3=O)CC2)c1	none
CCCCCCCCCCCC1=C(O)C(=O)C=C(O)C1=O	OTUD3 inh 94.3, USP30 block 96.9, USP28 inh 98.5, USP17 inh 100.2
O=C(Cc1ccsc1)N1CCC(Nc2ncnc3c2CCC3)C1 (stereo not drawn)	none
CCC(=O)Nc1c(C)noc1/C=C\c1ccc(S(=O)(=O)Nc2cccc(OC)c2)cc1	none
Cc1cccc(C(=O)Nc2ccc3c(c2)C(=O)N(C)c2ccccc2O3)c1	USP28 inh 47
COc1ccc(-c2nc(CNS(=O)(=O)c3ccc(OC)cc3)cs2)cc1	USP17 inh 49
O=C(Cc1cccc2ccccc12)NCc1ccc2[nH]c3c(c2c1)CCCC3	none
O=C(CN1CCCCC1)Nc1nnc(-c2ccc([N+](=O)[O-])cc2)s1	OTUD3 inh 40, USP30 block 34, USP28 inh 35, USP17 inh 38
CN(C)S(=O)(=O)c1ccc(C(=O)Nc2c(C#N)oc3ccccc23)cc1	USP17 inh 51
Cc1cc(C)c2c(n1)sc1c(=O)n(CC(=O)Nc3cccc(Cl)c3)cnc12	USP17 inh 41
O=C(Nc1ccc(N2CCOCC2)cc1)c1ccc(-c2ccc(N3CCCC3)nn2)cc1	USP17 inh 51.2
CN(C)C(=O)CN1CCCCC1c1nc(N)ncc1-c1ccccc1 (stereo not drawn)	none
COc1ccc(-n2c(SCC(=O)c3ccccc3)nnc2-c2cccnc2)cc1	none
O=C(CC1=NS(=O)(=O)c2ccccc2N1)Nc1ccccc1Br	none (no result: USP30 block, USP28 inh)
CC1=C(c2ccccc2)S(=O)(=O)N(CC(=O)Nc2cccc(Cl)c2)C1=O	USP30 block 35, USP17 inh 30
CCOc1ccc2c(c1)c(=O)c(C(=O)c1ccc(F)cc1)cn2CC(=O)Nc1ccc(F)cc1	USP17 inh 41.3 (no result: USP30 block, USP28 inh)
CS(=O)(=O)c1ccc(-c2nnc(NC(=O)c3ccco3)o2)cc1	none
O=C1CN(C(=O)COc2ccc(Cl)cc2)C(c2ccccc2)c2cc(Cl)ccc2N1 (stereo not drawn)	none
O=C(Nc1ccc2c(c1)OCCO2)c1cnc(N2CCOCC2)nc1	USP28 inh 42
Cc1cc2cc3c(cc2n2c(=O)n(CCN4CCCC4)nc12)OCO3	USP30 block 42, USP17 inh 47
O=C(NCc1ccccc1F)Nc1ccccc1[N+](=O)[O-]	USP30 block 57, USP17 inh 73
CCOc1ccc(NC(=O)c2cnc3ccc(C)cn3c2=O)cc1	none
Cc1cc(NC(=O)Cn2c(=O)n(CCCCC(=O)NCc3ccco3)c(=O)c3ccccc32)ccc1Br	USP17 inh 64
Cc1ccc2[nH]c(=O)c(CN(Cc3ccco3)S(=O)(=O)c3ccccc3)cc2c1	none (no result: USP17 inh)
Cc1ccc2[nH]c(=O)c(-c3noc(CCC(=O)N4CCCC4)n3)cc2c1	none
O=C(Nc1ccccc1Cl)c1cc(-c2ccncc2)n[nH]1	USP30 block 92, USP28 inh 79, USP17 inh 74
COc1ccnc2c1c(=O)n(CC(=O)N1CCCC1)c(=O)n2C	none
O=C(CCCc1c[nH]c2ccccc12)N1CCN(S(=O)(=O)c2ccc(Br)cc2)CC1	none
COc1cccc(NC(=O)c2cc(-c3cccs3)on2)c1	USP30 block 34, USP28 inh 32, USP17 inh 39
O=C(CSc1n[nH]c(-c2ccc(F)cc2)n1)Nc1ccc(F)cc1	none
O=C(Cn1c(=O)n(C2CC2)c(=O)c2nscc21)Nc1cccc(F)c1	none
C/C=C/C=C/[C@@H]1Cc2cc(O)cc(O)c2O1	OTUD3 inh 87, USP30 block 82, USP28 inh 91, USP17 inh 97
Fc1ccccc1CSc1nnc(-c2ccccn2)n1Cc1ccco1	USP28 inh 31.7
Cc1ccc(Cn2nnc(-c3ccccc3Cl)n2)cc1	USP28 inh 64.3
CCC(=O)N1c2ccc(S(=O)(=O)CCC(=O)NCc3cccnc3)cc2CC1C (stereo not drawn)	none
COc1ccccc1-c1nc(C#N)c(N2CCN(C(=O)c3ccccc3)CC2)o1	USP30 block 47
CC(NC(=O)Cc1nnc(-c2ccc3ncccc3c2)o1)c1ccccc1 (stereo not drawn)	none
O=C(COC(=O)c1ccc2ncsc2c1)c1ccc2c(c1)OCCO2	USP28 inh 31
O=S(=O)(c1ccccc1)N1CCC2(CCN(Cc3ccc(Cl)cc3)C2)C1 (stereo not drawn)	none
COc1ccc(CC(=O)Nc2cc(N3CCCS3(=O)=O)ccc2OC)cc1	none (no result: USP17 inh)
COC(=O)c1ccc(NC(=O)CCC(=O)OCC(=O)c2cccc([N+](=O)[O-])c2)cc1	none
CCCCNC(=O)c1cccc(Nc2cc(C)nc3nc(-c4cccnc4)nn23)c1	USP30 block 38, USP17 inh 32
COc1ccc2[nH]c3c(=O)n(CCCN4CCN(C)CC4)cnc3c2c1	none
COc1cc2ncc(S(=O)(=O)c3ccccc3)c(N3CCOCC3)c2cc1OC	none
COC[C@H]1C[C@@H]2CN(S(=O)(=O)c3ccccc3)C(C)[C@H]1N2C (stereo partly drawn)	none
O=c1ccc(-c2cc3ccccc3o2)cn1Cc1ccccc1-c1ccccc1	OTUD3 inh 46, USP28 inh 62, USP17 inh 48
O=C(Cn1c(=O)n(CC2CCC(C(=O)NCCc3ccccc3)CC2)c(=O)c2ccccc21)NCc1ccco1 (stereo not drawn)	none
